# Results reported in ChEMBL document CHEMBL3433997, “St. Jude Leishmania screening dataset” (2016).
# How the values were obtained:
# Format in all cases: functional
# [1] = target: Solute carrier family 2, facilitated glucose transporter member 1 (Homo sapiens) (UniProt P11166); test: ST_JUDE_LEISH: Cytotoxicity at 2uM final concentration against transgenic Leishmania Mexicana promastigotes LmGLUT1 that are glucose transport deficient and complemented with the human glucose transporter GLUT1. Activity is measured by DNA content using SYBR green in vitro
# [2] = target: Hexose transporter 1 (Plasmodium falciparum) (UniProt O97467); test: ST_JUDE_LEISH: Cytotoxicity at 2uM final concentration against transgenic Leishmania Mexicana promastigotes LmPfHT that are glucose transport deficient and complemented with the Plasmodium falciparum hexose transporter. Activity is measured by DNA content using SYBR green in vitro
# [3] = target: Glucose transporter (Leishmania mexicana) (UniProt O61059); test: ST_JUDE_LEISH: Cytotoxicity at 2uM final concentration against transgenic Leishmania Mexicana promastigotes LmGT2 that are glucose transport deficient and complemented with the L. Mexicana glucose transporter 2. Activity is measured by DNA content using SYBR green in vitro
# Sequence of Solute carrier family 2, facilitated glucose transporter member 1 (Homo sapiens) (P11166 whole entry): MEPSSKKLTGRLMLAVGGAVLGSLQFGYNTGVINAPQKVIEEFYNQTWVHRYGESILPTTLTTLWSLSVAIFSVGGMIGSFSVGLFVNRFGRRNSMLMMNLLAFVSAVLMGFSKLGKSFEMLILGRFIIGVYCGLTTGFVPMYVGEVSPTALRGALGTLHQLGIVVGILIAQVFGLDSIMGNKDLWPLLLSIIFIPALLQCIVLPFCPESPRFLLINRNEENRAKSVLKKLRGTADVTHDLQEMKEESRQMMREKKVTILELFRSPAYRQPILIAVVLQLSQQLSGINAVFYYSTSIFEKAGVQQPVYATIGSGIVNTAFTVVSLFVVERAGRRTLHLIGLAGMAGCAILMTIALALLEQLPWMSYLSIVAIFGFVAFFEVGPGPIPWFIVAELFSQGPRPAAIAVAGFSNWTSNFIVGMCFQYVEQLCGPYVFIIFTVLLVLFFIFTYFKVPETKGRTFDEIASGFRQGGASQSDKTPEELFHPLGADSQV
Structure (SMILES),inhibition [1] [%],inhibition [2] [%],inhibition [3] [%]
C[C@H](N[C@H]1CCCc2c1[nH]c1ccc(Br)cc21)c1ccccc1,2.46,0.78,0.74
COc1ccc2nccc([C@@H](O)CN3CCC(NCCNc4cccc(F)c4)CC3)c2c1,6.07,11.1,0.95
CC(C)N1CCC(NCc2ccc(-c3ccc(Cl)cc3)cc2)CC1,11.6,13.6,10.2
c1ccc(-c2csc(Nc3nc4cc5c(cc4s3)OCO5)n2)nc1,0.62,0.83,-1.72
NC(=O)c1cccc(Nc2nccc(Nc3ccc(Oc4cccc(Cl)c4)c(Cl)c3)n2)c1,10.6,9.87,7.71
c1ccc(CNCc2ccc(-c3cccc(-c4nc5ccccc5[nH]4)c3)cc2)cc1,-1.6,-1.2,-1.62
CN(C)C(=S)N/N=C1/C(=O)Nc2ccccc21,3.54,1.92,1.43
COc1cc(OC)cc(C(=O)N2CCOC(CCN3CCC(c4ccccc4)CC3)(c3ccc(Cl)c(Cl)c3)C2)c1 (centres undefined),0.22,-0.92,-1.58
CN(CCCc1c[nH]c2ccccc12)CC1CCN(C(=O)/C=C/c2ccc(Cl)c(Cl)c2)CC1,-3.42,-1.25,-1.38
COc1ccc2ncc(C#N)c(CCN3C[C@H](CNCc4ccccc4)[C@H](O)C3)c2n1,3.18,3.76,2.91
CC(C)N1CCC(N(Cc2ccc(-c3ccc(Cl)cc3)cc2)C(=O)Cn2c(CCc3cccc(F)c3F)nc(=O)c3ccccc32)CC1,6.02,5.38,3.03
FC(F)(F)c1cccc(CNCCCCCNCc2ccc(Cl)cc2)c1,2.96,1.16,-0.19
CC(C)C(=O)NC(NC(=S)Nc1ccc(Br)cc1)C(Cl)(Cl)Cl (centres undefined),-2.18,2.18,-0.89
CCN(CC)CCOC(=O)c1ccc(NC(=O)c2cc(-c3ccc(C)cc3)nc3ccccc23)cc1,1.71,0.95,1.21
COc1ccc(NC(=O)[C@H](CC(C)C)Nc2cc(C)nc(NCc3ccccc3C)n2)cc1,1.76,2.18,0.33
COc1ccc2c(=NN=Cc3cccc(C)n3)cc(-c3ccccc3)[nH]c2c1,4.3,2.19,4.08
O=C(NC(Nc1ccc([N+](=O)[O-])cc1)C(Cl)(Cl)Cl)c1ccc(Cl)cc1 (centres undefined),0.96,-3.03,-2.78

Structure (SMILES),inhibition [1] [%],inhibition [2] [%],inhibition [3] [%]
Fc1ccc2c(NN=Cc3ccccc3F)ccnc2c1,0.28,-0.28,0.43
COc1ccccc1Cc1nc2ccccc2nc1SCC(=O)Nc1cccc(C(F)(F)F)c1,3.27,3.21,1.7
CCc1cn2c3c(cc(C(=O)N[C@@H](Cc4cccc(Cl)c4)[C@H](O)CNC4CC4)cc13)N(C)S(=O)(=O)CC2,-0.47,-1.46,-2.88
Cc1[nH]c(C)c(-c2ccc(-c3cccc(OC(F)(F)F)c3)nc2)c(=O)c1Cl,-1.57,0.86,-0.63
CCn1c(-c2nonc2N)nc2c(-c3cccc(Cl)c3)ncc(OCCCNCCc3c[nH]cn3)c21,4.7,4.78,3.45
O=C(NCCc1cccc(F)c1)c1cc(Br)cc(N2CCN(c3ccncc3)CC2)c1,6.76,5.57,3.44
CC1CN(Cc2ccccc2)CCN1c1ccc(NC(=O)c2cccs2)cc1 (centres undefined),10.9,12.3,10.8
CN1CCN(C(C(=O)NCc2cc(Cl)cc(Cl)c2)c2ccc(Nc3cccc(C(F)(F)F)c3)cc2)CC1 (centres undefined),1,-2.61,-2.02
CN(C)c1cccc(-c2cnc3ccc(NCc4cccc(Cl)c4)nn23)c1,1.27,2.01,1.77
COc1cncc(/C=C/c2cncc(C(=O)NCCc3ccc(Cl)cc3Cl)c2)c1,4.53,5.13,3.94
COc1ccc(NCCCNc2ccnc3ccccc23)cc1,5.01,4.48,1.73
Fc1cccc(COc2ccc(Nc3ncnc4sc(C#CC5CCCCN5)cc34)cc2Cl)c1 (centres undefined),3.03,1.13,-0.16
O=C(Nc1ccc2nccc(N3CCN4CCC[C@H]4C3)c2c1)c1ccc(Cl)c(Cl)c1,1.13,1.72,-1.03
CCN(CCNC(=O)Cn1c(C)cc2cc([N+](=O)[O-])ccc21)c1cccc(C)c1,6.46,6.77,6.91
CCNCc1ccc(-c2cccc(-c3nc4ccccc4[nH]3)c2)cc1,1.09,1.16,3.49
CC(C)N1CCN(C(CN2CCN(CCCOc3ccccc3-c3ccccc3)CC2)c2ccc(F)cc2)CC1 (centres undefined),6.32,5.02,5.95
